Among the test systems are SK-MEL-2 melanoma; EKVX NSCLC; SN12C renal; UO-31 renal; TK-10 renal; ACHN renal; CAKI-1 renal; A498 renal; CCRF-CEM leukemia; MOLT-4 leukemia; RPMI-8226 leukemia; OVCAR-8 ovarian; OVCAR-5 ovarian; OVCAR-4 ovarian; SK-OV-3 ovarian; IGROV1 ovarian; OVCAR-3 ovarian; HS 578T breast; NCI/ADR-RES ovarian.
Holding throughout (assay): NCI-60 one-dose screen, 48 h (100 = growth as untreated, 0 = no growth, -100 = all killed)
Holding throughout (settings): 10 µM unless noted

This is part of a sample that, as a whole, favours compounds with a hit. Of some 83,000 tested, about 20% had one in any assay.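 Results are percent growth after 48 hours of single-concentration exposure. 100 means growth as in untreated cells, lower positive values show inhibition; negative values down to -100 show cell death.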 A number with no mark means an inactive call. Active and inactive are the calls of the source. The calls were made as follows: active = growth percent below 10; inactive = the rest.

Turning to `Cc1oc(-c2ccc(Cl)cc2Cl)cc1C(=O)Nc1nccs1`, the growth was 102% with SK-MEL-2 melanoma; 70.7% in the assay with EKVX NSCLC; 78.3% in the assay with SN12C renal; 82% in the assay on UO-31 renal; 103% with TK-10 renal; 62.5% in the assay on ACHN renal. Besides, the growth in the assay with CAKI-1 renal was 78.1%; in the assay on A498 renal it was 102%; in the assay with CCRF-CEM leukemia it was 89%; in the assay with MOLT-4 leukemia, 94%; in the assay with RPMI-8226 leukemia it was 98.4%; in the assay on OVCAR-8 ovarian, 80%. Further, the growth was 83.1% in the assay with OVCAR-5 ovarian; 7.78% (active) in the assay on OVCAR-4 ovarian; 89.8% with SK-OV-3 ovarian; 81.6% in the assay on IGROV1 ovarian; 101% in the assay on OVCAR-3 ovarian; 77.1% in the assay on HS 578T breast. In the assay with NCI/ADR-RES ovarian, the growth was 89.6%.
With `COc1ccc(-c2nc3ccc(-c4nc5ccc(N6CCN(c7ccncc7)CC6)cc5[nH]4)cc3[nH]2)cc1OC`, the growth in the assay on SK-MEL-2 melanoma is -17% (active); with EKVX NSCLC it was 69.2%; with SN12C renal it was 45.2%; with UO-31 renal, 97.5%; in the assay with TK-10 renal, 101%; in the assay with ACHN renal, 91.9%. In addition, the growth is 57.5% in the assay on CAKI-1 renal; 61.4% in the assay on A498 renal; 21.1% with CCRF-CEM leukemia; 18.1% in the assay on MOLT-4 leukemia; 53.5% with RPMI-8226 leukemia; 34.6% with OVCAR-8 ovarian. For the same molecule, the growth with OVCAR-5 ovarian is 87.2%; in the assay with OVCAR-4 ovarian, 26.5%; with SK-OV-3 ovarian, 73.6%; in the assay with IGROV1 ovarian it was 65.2%; with OVCAR-3 ovarian, 4.61% (active); in the assay on HS 578T breast, 44.1%. The growth in the assay with NCI/ADR-RES ovarian is 96.9%.
`COc1ccc(Nc2c3c4c(cccc4[nH]c2=O)C(=O)c2ccccc2-3)cc1`: the growth is 40.2% in the assay with SK-MEL-2 melanoma; 42.3% in the assay on EKVX NSCLC; 40% in the assay with SN12C renal; 30.3% in the assay on UO-31 renal; 28.6% with TK-10 renal; 24.2% in the assay on ACHN renal. Further, the growth in the assay on CAKI-1 renal is 11.7%; in the assay with A498 renal, 23%; in the assay on CCRF-CEM leukemia, -0.546% (active); in the assay on MOLT-4 leukemia, 1.81% (active); with RPMI-8226 leukemia, 5.52% (active); in the assay on OVCAR-8 ovarian, 13.1%. In addition, the growth in the assay with OVCAR-5 ovarian was 24.1%; in the assay with OVCAR-4 ovarian, 58.4%; in the assay on SK-OV-3 ovarian, -5.92% (active); in the assay with IGROV1 ovarian, -11.9% (active); with OVCAR-3 ovarian it was -39% (active); in the assay on HS 578T breast, -12.4% (active). In the assay on NCI/ADR-RES ovarian, the growth is 0.0341% (active).
Turning to `O=C(CN1C(=O)/C(=C/c2ccc(Cl)cc2)SC1=S)NCCCN1CCOCC1`, the growth in the assay on SK-MEL-2 melanoma was 111%; with EKVX NSCLC, 90.7%; with SN12C renal, 94.7%; in the assay on UO-31 renal, 83.2%; with TK-10 renal it was 117%; in the assay with ACHN renal, 94.6%. In addition, the growth in the assay on CAKI-1 renal is 89.4%; in the assay with A498 renal it was 104%; in the assay on CCRF-CEM leukemia, 105%; with MOLT-4 leukemia, 102%; in the assay with RPMI-8226 leukemia, 96%; with OVCAR-8 ovarian, 103%. The growth in the assay on OVCAR-5 ovarian is 103%; in the assay with OVCAR-4 ovarian, 93.5%; in the assay with SK-OV-3 ovarian it was 97.8%; in the assay with IGROV1 ovarian, 108%; with OVCAR-3 ovarian it was 101%; in the assay on HS 578T breast it was 84.2%. Also, in the assay on NCI/ADR-RES ovarian, the growth is 99.9%.
Consider `CC(C)(O)c1cn(CCCCN2C(=O)C(=O)c3ccccc32)nn1`, for which the growth with SK-MEL-2 melanoma is 101%; in the assay on EKVX NSCLC, 93.7%; with SN12C renal it was 102%; in the assay with UO-31 renal, 82.7%; in the assay on TK-10 renal it was 108%; in the assay with ACHN renal, 104%. The growth in the assay with CAKI-1 renal is 93.9%; in the assay on A498 renal it was 71.7%; in the assay with CCRF-CEM leukemia, 101%; in the assay with MOLT-4 leukemia, 94.6%; in the assay with RPMI-8226 leukemia it was 95.9%; with OVCAR-8 ovarian it was 102%. For the same molecule, the growth was 96.4% in the assay with OVCAR-5 ovarian; 96.5% in the assay on OVCAR-4 ovarian; 95.7% with SK-OV-3 ovarian; 102% in the assay with IGROV1 ovarian; 109% in the assay on OVCAR-3 ovarian; 99.6% with HS 578T breast. Also, the growth in the assay on NCI/ADR-RES ovarian was 99.9%.
On to `COc1cc2nc(N3CCCC3)nc(NCc3ccccc3)c2cc1OC`, for which the growth was 106% with SK-MEL-2 melanoma; 74.7% in the assay with EKVX NSCLC; 69.6% in the assay with SN12C renal; 52.1% in the assay with UO-31 renal; 100% in the assay on TK-10 renal; 62.2% in the assay on ACHN renal. Besides, the growth in the assay with CAKI-1 renal was 65.8%; in the assay on A498 renal it was 36.3%; in the assay on CCRF-CEM leukemia it was 5.92% (active); in the assay on MOLT-4 leukemia, 35.4%; in the assay with RPMI-8226 leukemia, 12.7%; with OVCAR-8 ovarian, 78.9%. For the same molecule, the growth with OVCAR-5 ovarian is 80.4%; with OVCAR-4 ovarian, 57.2%; with SK-OV-3 ovarian, 96%; in the assay with IGROV1 ovarian, 90.4%; in the assay on OVCAR-3 ovarian, 68.1%; with HS 578T breast it was 73.7%. Further, the growth in the assay with NCI/ADR-RES ovarian was 72.4%.
Take `O=C(/C=C/c1ccccc1)c1ccc(O)c(CN2CCN(c3cc4c(cc3F)c(=O)c(C(=O)O)cn4C3CC3)CC2)c1`: the growth in the assay with SK-MEL-2 melanoma is 22.8%; in the assay with EKVX NSCLC it was 43.3%; with SN12C renal it was 8.48% (active); in the assay with UO-31 renal, 12.3%; with TK-10 renal it was 62.7%; in the assay on ACHN renal, 14.4%. The growth with CAKI-1 renal was 20.6%; in the assay with A498 renal, -18.4% (active); in the assay on CCRF-CEM leukemia it was 18.4%; in the assay on MOLT-4 leukemia it was 35.8%; in the assay with RPMI-8226 leukemia, -7.8% (active); in the assay on OVCAR-8 ovarian, 9.75% (active). The growth in the assay with OVCAR-5 ovarian was 38.2%; in the assay on OVCAR-4 ovarian it was 85%; with SK-OV-3 ovarian, 20.3%; in the assay on IGROV1 ovarian it was 28.7%; in the assay with OVCAR-3 ovarian, 18.4%; with HS 578T breast, 31%. Besides, the growth with NCI/ADR-RES ovarian is 49%.
`O=C(COc1cccc(/C=C2\COc3ccc(Cl)cc3C2=O)c1)c1ccc(Cl)cc1`: the growth was 54.2% in the assay on SK-MEL-2 melanoma; 101% in the assay with EKVX NSCLC; 97.3% in the assay on SN12C renal; 69.3% with UO-31 renal; 98.4% with TK-10 renal; 91% with ACHN renal. Moreover, the growth in the assay with CAKI-1 renal is 84.2%; with A498 renal, 111%; with CCRF-CEM leukemia, 2.99% (active); with MOLT-4 leukemia, 41.2%; in the assay with RPMI-8226 leukemia, -11.4% (active); with OVCAR-8 ovarian, 91.7%. The growth was 81.1% with OVCAR-5 ovarian; 90.5% in the assay on OVCAR-4 ovarian; 99% in the assay with SK-OV-3 ovarian; 38.3% with IGROV1 ovarian; 87.4% in the assay on OVCAR-3 ovarian; 72.3% in the assay with HS 578T breast. In the assay on NCI/ADR-RES ovarian, the growth is 84%.
